# Measurements taken from PubChem BioAssay.
# Calls of active or inactive are those of the source.
# How the values were obtained:
# [1] = small molecules captured by biotinylated probe aFSTL3 – biochemical, small-molecule microarray, fluorescence 635/667, stem cell growth factor project, primary screen (AID 1064); details: higher = more signal;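 note: measures binding of the biotinylated anti-FSTL3 antibody to printed compounds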
# [2] = binders from COS7 lysate, DM2A8 probe, primary screen, torsin A project, cell lysate, small-molecule microarray, fluorescence 635/667 (AID 1065); details: higher = more signal, COS7 lysate expressing mutant human TOR1A
# [3] = small molecules captured by biotinylated probe aFGF2 – biochemical, small-molecule microarray, fluorescence 635/667, stem cell growth factor project, primary screen (AID 1067); details: higher = more signal;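 note: measures binding of biotinylated aFGF2 protein to printed compounds on slides; z-score merges feature fluorescence and signal-to-noise across triplicate slides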
# [4] = small molecules captured by biotinylated probe aFGF10 – biochemical, small-molecule microarray, fluorescence 635/667, stem cell growth factor project, primary screen (AID 1071); details: higher = more signal;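 note: score merges 667 nm spot intensity and signal to noise from triplicate slides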
# [5] = biological target: Neurogenic locus notch homolog protein 2 (Homo sapiens) (UniProt Q04721); experiment: small molecules binding Notch2 protein – biochemical, small-molecule microarray, 635 nm fluorescence, stem cell growth factors, primary screen (AID 1073); details: higher = more signal
# Chain of Neurogenic locus notch homolog protein 2 (Homo sapiens) (Q04721 whole entry, looked up, canonical isoform): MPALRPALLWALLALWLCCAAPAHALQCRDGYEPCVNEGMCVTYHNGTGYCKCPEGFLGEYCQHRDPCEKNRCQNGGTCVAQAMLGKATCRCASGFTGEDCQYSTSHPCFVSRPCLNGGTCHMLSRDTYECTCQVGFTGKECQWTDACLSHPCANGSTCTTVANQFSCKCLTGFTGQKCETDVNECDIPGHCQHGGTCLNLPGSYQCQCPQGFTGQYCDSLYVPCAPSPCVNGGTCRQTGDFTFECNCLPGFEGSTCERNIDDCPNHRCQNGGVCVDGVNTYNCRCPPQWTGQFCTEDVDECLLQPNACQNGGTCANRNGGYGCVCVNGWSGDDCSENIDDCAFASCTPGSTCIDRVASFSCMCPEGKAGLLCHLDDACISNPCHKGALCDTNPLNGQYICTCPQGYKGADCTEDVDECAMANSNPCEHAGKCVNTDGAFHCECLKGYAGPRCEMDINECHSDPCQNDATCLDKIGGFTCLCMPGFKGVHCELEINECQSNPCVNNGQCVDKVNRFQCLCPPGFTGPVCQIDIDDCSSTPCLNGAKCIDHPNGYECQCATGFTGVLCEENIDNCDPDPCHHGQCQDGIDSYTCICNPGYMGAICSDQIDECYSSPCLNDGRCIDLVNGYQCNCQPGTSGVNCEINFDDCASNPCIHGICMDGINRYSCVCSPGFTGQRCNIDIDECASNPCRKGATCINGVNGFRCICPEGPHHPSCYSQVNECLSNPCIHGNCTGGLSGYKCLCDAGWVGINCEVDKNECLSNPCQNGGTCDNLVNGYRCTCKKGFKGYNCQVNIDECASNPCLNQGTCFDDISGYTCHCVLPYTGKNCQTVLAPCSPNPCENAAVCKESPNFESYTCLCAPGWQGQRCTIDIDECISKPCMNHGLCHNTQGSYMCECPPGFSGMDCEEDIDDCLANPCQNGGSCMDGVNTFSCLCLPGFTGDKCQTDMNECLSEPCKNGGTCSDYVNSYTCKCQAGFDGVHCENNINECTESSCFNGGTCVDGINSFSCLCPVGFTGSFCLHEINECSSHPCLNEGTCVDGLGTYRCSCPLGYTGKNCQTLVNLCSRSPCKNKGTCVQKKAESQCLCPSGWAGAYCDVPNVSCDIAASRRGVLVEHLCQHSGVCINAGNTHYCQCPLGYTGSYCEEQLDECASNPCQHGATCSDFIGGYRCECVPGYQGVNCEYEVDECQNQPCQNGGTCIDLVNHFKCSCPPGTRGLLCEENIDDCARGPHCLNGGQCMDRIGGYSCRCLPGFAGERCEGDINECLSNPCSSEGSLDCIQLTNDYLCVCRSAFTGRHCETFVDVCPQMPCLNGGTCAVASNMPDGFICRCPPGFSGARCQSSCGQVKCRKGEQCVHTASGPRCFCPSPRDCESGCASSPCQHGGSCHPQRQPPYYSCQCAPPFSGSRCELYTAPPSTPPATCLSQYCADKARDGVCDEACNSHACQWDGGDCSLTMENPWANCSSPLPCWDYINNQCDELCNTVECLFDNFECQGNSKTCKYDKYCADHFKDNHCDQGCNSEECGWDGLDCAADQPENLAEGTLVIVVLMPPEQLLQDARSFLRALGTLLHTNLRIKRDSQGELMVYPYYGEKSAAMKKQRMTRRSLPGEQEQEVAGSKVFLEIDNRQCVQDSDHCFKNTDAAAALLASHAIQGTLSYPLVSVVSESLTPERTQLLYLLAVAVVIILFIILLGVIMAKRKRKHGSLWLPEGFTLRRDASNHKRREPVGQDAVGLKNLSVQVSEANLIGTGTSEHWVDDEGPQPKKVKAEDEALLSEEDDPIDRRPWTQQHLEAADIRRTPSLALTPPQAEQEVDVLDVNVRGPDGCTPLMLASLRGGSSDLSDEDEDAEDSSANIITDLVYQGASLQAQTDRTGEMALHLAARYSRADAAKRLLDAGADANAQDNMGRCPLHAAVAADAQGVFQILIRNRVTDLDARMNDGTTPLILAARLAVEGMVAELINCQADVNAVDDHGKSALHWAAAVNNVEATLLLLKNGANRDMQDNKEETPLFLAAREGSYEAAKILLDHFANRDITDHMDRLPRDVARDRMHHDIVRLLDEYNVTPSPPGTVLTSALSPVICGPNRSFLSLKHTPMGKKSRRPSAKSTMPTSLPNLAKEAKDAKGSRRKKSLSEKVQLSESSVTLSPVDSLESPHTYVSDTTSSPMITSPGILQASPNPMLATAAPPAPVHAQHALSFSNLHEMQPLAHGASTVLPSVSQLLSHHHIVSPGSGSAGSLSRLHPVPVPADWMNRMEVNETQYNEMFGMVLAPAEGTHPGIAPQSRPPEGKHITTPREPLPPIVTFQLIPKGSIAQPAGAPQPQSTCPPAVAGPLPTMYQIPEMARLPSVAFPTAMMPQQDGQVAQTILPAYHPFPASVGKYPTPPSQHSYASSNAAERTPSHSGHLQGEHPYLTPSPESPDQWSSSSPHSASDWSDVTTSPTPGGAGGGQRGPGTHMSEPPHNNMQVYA
# [6] = biological target: Pro-neuregulin-1, membrane-bound isoform (Homo sapiens) (UniProt Q02297); experiment: small molecules binding neuregulin-1 protein – biochemical, small-molecule microarray, fluorescence 635/667, psychiatric disease protein project, primary screen (AID 1075); details: NRG1 binding, 635 nm fluorescence, higher = more signal;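 note: score combines 667 nm spot fluorescence with signal to noise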
# Chain of Pro-neuregulin-1, membrane-bound isoform (Homo sapiens) (Q02297 whole entry, looked up, the tested form may be a part, canonical isoform): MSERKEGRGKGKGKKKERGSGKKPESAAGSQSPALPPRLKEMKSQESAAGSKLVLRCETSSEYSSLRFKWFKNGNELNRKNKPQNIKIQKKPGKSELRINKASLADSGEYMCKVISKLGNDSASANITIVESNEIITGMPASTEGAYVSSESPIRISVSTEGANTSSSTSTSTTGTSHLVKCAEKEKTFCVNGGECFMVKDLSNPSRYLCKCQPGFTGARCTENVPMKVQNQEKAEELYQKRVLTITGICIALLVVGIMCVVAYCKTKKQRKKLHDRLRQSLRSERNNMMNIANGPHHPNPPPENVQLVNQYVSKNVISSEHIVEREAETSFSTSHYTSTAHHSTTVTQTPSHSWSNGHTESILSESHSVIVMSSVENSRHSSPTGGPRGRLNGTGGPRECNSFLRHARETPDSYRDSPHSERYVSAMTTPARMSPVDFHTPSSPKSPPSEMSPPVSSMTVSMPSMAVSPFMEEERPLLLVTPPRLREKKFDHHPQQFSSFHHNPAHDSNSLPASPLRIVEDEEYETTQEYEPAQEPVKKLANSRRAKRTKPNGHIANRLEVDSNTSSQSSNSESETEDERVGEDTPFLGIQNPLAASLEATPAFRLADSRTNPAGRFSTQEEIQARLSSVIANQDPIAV
# [7] = tested on: Neuregulin-1 EGF-like domain; experiment: small molecules binding NRG1 EGF domain – biochemical, small-molecule microarray, 635 nm fluorescence, primary screen (AID 1081); details: higher = more signal;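 note: binding of the protein to compounds printed on small-molecule microarray slides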
# [8] = FRG1 expression reporter modulators in myotubes – cell-based, C2C12 myotubes, firefly/Renilla luciferase, luminescence, FRG1 inhibition for FSHD, primary screen (AID 1084); details: FRG1 promoter luciferase, higher = more signal, called active from +8 up or from −8 down
# [9] = small molecules captured by biotinylated probe aFST – biochemical, small-molecule microarray, fluorescence 635/667, stem cell growth factor project, primary screen (AID 1086); details: higher = more signal;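 note: score merges 667 nm fluorescence with signal-to-noise of each printed compound spot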
# [10] = binders of probe aHhip on microarray, primary screen, stem cell growth factor project, biochemical, small-molecule microarray, fluorescence 635/667 (AID 1087); details: higher = more signal;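 note: score merges spot fluorescence at 667nm with spot signal to noise ratio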
Structure (SMILES),composite z-score [1],composite z-score [2],composite z-score [3],composite z-score [4],composite z-score [5],composite z-score [6],composite z-score [7],z-score [8],composite z-score [9],composite z-score [10]
CCCCCCc1nc(-c2cc(C)c(OC)c(C)c2)cc2c1[Si](C(C)C)(C(C)C)OC2,0.0546,-0.375,-0.0507,-0.278,-0.274,-0.405,-0.449,0.515 (inactive),-0.272,0.35
CO[C@H]1O[C@H](CO)[C@@H](OC(=O)Nc2cccc(F)c2)[C@H](OC(=O)Nc2ccccc2)[C@@H]1OC(=O)Nc1ccccc1,-0.139,0.995,0.185,1.17,1.51,1.51,1.19,1.17 (inactive),0.7,-0.137
CC1CC/C=C\[C@H]2OC34C=CCN(C(C)(C)C)C(=O)[C@H]3N(C(C)CO)C(=O)[C@@H]4C2C(=O)O1 (stereo not given in full),0.101,-0.702,-0.128,-0.414,-1.04,-0.486,0.061,-0.486 (inactive),-0.39,-0.0296
COc1cccc(-c2cccc(=O)o2)c1,0.782,-0.387,0.338,0.143,0.0405,0.851,0.322,5.22 (inactive),0.807,-0.236
[N-]=[N+]=Nc1ccccc1[C@@H]1OC(c2ccc(OCCCO)cc2)=N[C@]1(CCS(=O)(=O)c1ccccc1)C(N)=O,0.109,-0.0445,0.29,0.829,1.58,1.63,1.23,1.14 (inactive),2.08,-0.213
COC(=O)[C@@]1(Cc2ccc(OC)cc2)[C@H]2c3cc(C(=O)N(C)C)n(C)c3C[C@H]2CN1C(=O)c1ccccc1,0.32,0.35,0.24,0.759,1.66,1.85,1.18,1.76 (inactive),1.48,0.658
Oc1ccc2cc[n+](Cc3sc4ccccc4c3Cl)cc2c1,0.997,-0.466,-0.0976,-0.299,-0.308,-0.159,1.64,1.7 (inactive),0.031,0.16
O=C(NCCN1CCOCC1)C1N=C(c2ccc(OCCCO)cc2)N(c2ccccc2)O1 (stereo not given),0.377,1.4,0.071,0.318,1.48,0.561,1.3,4.31 (inactive),0.524,0.075
CN(C)C(=O)[C@@]1(CCS(=O)(=O)c2ccccc2)COC(c2ccc(OCCCO)cc2)=N1,0.578,-0.149,0.127,0.568,0.331,1.8,1.36,-2.05 (inactive),0.47,-0.141
COC(=O)C(CC#Cc1ccc2c(c1)[C@]1(C(=O)N2)[C@H](C(=O)Nc2nc3ccccc3s2)[C@H]2C(=O)O[C@H](c3ccccc3)[C@H](c3ccccc3)N2[C@@H]1c1ccccc1OCCO)C(=O)OC,0.0102,0.628,0.0941,1.12,1.26,1.07,1.31,1.43 (inactive),0.709,-0.0296
COc1ccc([Si](C)(C)[C@H]2[C@H](CCO)O[C@@]3(C(=O)N(Cc4ccc(N(C=O)c5ccccc5)cc4)c4ccccc43)[C@@H]2C)cc1,-0.151,-0.177,-0.0602,0.143,-0.285,0.799,0.606,-4.11 (inactive),-0.267,-0.249
CC(C)C(=C=CC[C@H](O)c1ccc(OCCO)cc1)CCO,-0.0762,0.887,-0.1,0.904,0.255,1.69,0.895,0.305 (inactive),0.326,-0.0994
O=C1O[C@@H](c2ccccc2)[C@@H](c2ccccc2)N2[C@@H](c3ccccc3OCCO)[C@]3(C(=O)Nc4ccccc43)[C@@H](C(=O)Nc3nc4ccccc4s3)[C@H]12,0.0741,0.581,0.0566,0.841,1.15,2.01,1.26,-1.26 (inactive),0.247,-0.329
CCCc1cc2c(n1Cc1cc(F)cc(F)c1)C(C)C1CN(C(=O)c3ccccc3)C(C)(C(=O)OC)C21 (stereo not given),1.25,1.77,0.256,0.426,1.71,1.62,1.18,0.0046 (inactive),1.58,0.441
NC(=O)N1C(=O)C2C(C1=O)C1C=C(c3ccc(CO)cc3)C2C(c2cccs2)N1Cc1cccc(OC(F)(F)F)c1 (stereo not given),0.677,0.639,-0.0085,0.326,-0.596,1.3,0.106,-0.723 (inactive),0.322,-0.0645
CCOC(=O)C[C@H]1[C@H](OC(=O)c2ccc(C(=O)c3ccccc3)cc2)[C@@H](NC(=O)CC(C)C)c2cc(OCCCO)ccc2N1C(=O)c1ccc2ccccc2n1,-0.538,0.154,-0.0715,0.86,1.28,0.621,1.22,-0.291 (inactive),0.334,-0.137
C=CCOC(=O)[C@H]1[C@@H]2C(=O)O[C@@H](c3ccccc3)[C@@H](c3ccccc3)N2[C@@H](c2ccc(OCCOC(=O)[C@H]3C[C@H]4C(=O)N[C@@H](CCCCNC(C)=O)C(=O)N4[C@H]3c3ccc(O)cc3)cc2)[C@]12C(=O)Nc1ccc(I)cc12,-0.37,0.517,0.0126,0.169,0.791,0.349,1.14,0.136 (inactive),1.3,0.312
CC#CC(=O)Oc1ccccc1C=CC(=O)OCC,-0.156,-0.0011,-0.0268,0.238,0.53,0.133,0.448,0.809 (inactive),0.163,-0.125
O=C1C[C@@](C(=O)NCCN2CCOCC2)(c2ccc([N+](=O)[O-])cc2)[C@@H](c2ccc(CO)cc2I)N1CC12CC3CC(CC(C3)C1)C2,-0.168,0.47,0.0232,0.569,0.926,1.64,1.37,-2.84 (inactive),0.45,0.192
COc1ccc(-c2cc3c(c(-c4ccc(Oc5ccccc5)cc4)n2)[Si](C(C)C)(C(C)C)OC3)cn1,-0.264,-0.65,-0.163,0.0106,0.358,-0.264,-0.502,-0.211 (inactive),0.406,-0.0994
CC1CC/C=C\[C@H]2OC34C=CCN(C(C)(C)C)C(=O)[C@H]3N(CCO)C(=O)[C@@H]4C2C(=O)O1 (stereo not given in full),-0.133,0.0564,-0.217,-0.749,-1.56,-1.02,0.784,0.0503 (inactive),-0.529,-0.0645
C=CCNC(=O)[C@@H]1[C@H]2C(=O)O[C@H](c3ccccc3)[C@H](c3ccccc3)N2[C@H](c2ccc(OCCO)cc2)[C@@]12C(=O)Nc1ccc(C#CCC(C(=O)OC)C(=O)OC)cc12,0.148,0.694,0.0185,0.721,0.89,1.81,1.3,0.141 (inactive),0.452,0.0505
CCCCC(CC)C(O)C1C=CC2C(=O)N(Cc3ccccc3)C(=O)C2N1n1cnnc1 (stereo not given),0.168,-0.367,-0.0305,0.175,0.0048,-0.343,1.1,-0.302 (inactive),0.246,-0.199
COCCOC(=O)N1C(=O)[C@@]2(c3cc(C#CCNC(N)=O)ccc31)[C@H](C(=O)N1CCN(c3ncccn3)CC1)[C@H]1C(=O)O[C@H](c3ccccc3)[C@H](c3ccccc3)N1[C@@H]2c1ccc(OCCO)cc1,0.0392,0.382,0.0465,0.719,0.795,0.821,0.87,0.0006 (inactive),0.601,0.0939
C=C(C(=O)CC[C@@H](OC(=O)c1cccnc1)c1ccccc1OCCO)C(C)C,-0.44,0.447,-0.119,0.0736,0.151,0.21,0.624,-0.151 (inactive),0.0397,0.0156
C=CCOC(=O)[C@H]1[C@@H]2C(=O)O[C@@H](c3ccccc3)[C@@H](c3ccccc3)N2[C@@H](c2ccc(OCCOC(=O)[C@H]3C[C@H]4C(=O)N[C@@H](CCCCN(C)C)C(=O)N4[C@H]3c3ccc(O)cc3)cc2)[C@]12C(=O)Nc1ccc(I)cc12,-0.38,1.01,0.0266,0.948,1.33,1.77,1.3,1.49 (inactive),0.0907,-0.274
COCCOC(=O)N1C(=O)[C@@]2(c3cc(C#CCC(C(=O)OC)C(=O)OC)ccc31)[C@H](C(=O)Nc1nc3ccccc3s1)[C@H]1C(=O)O[C@H](c3ccccc3)[C@H](c3ccccc3)N1[C@@H]2c1ccccc1OCCO,0.0949,0.684,0.0821,0.807,1.49,1.48,1.24,2.19 (inactive),0.0716,0.0873
CC(C)C(CO)N1C(=O)[C@@H]2C3C(=O)OCCC/C=C\[C@H]3OC23C=CCN(CCN2CCOCC2)C(=O)[C@@H]13 (stereo not given in full),-0.364,-0.306,-0.116,-0.294,-0.853,-0.197,0.366,1.3 (inactive),-0.139,0.0623
